HT1080NT lethal – kills 2HG-producing HT-1080-NT fibrosarcoma cells; HT-1080-NT fibrosarcoma viability, CellTiter-Glo ATP luminescence, 48 h; Potency, µM (titrated, usually from 46.1 µM), inactives show at the highest dose activity, negative = less viability, hits mostly cytotoxic; actives 1.6% (n = 360,000); AID 686970;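 further: NT is the 2HG producing partner of a matched IDH1 knockdown line; potency means the concentration at half of the fitted maximal effect; 0% = DMSO-treated cells and -100% = media-only wells without cells; nearly all actives have a fitted effect of over 55% in size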
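HT-1080-NT fibrosarcoma cells (2HG-overproducing), 750 cells/well in RPMI with 5% FBS, dosed after 2 h and incubated 48 h at 37C. CellTiter-Glo luminescence normalized to DMSO and no-cell wells; concentration-response curves fitted and classed.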
IL1B secr inh – inflammasome signaling inhibition, IL-1 beta readout; activity change, % at 57.5 µM; THP-1 LPS/ATP IL-1B secretion, AlphaLISA, 16 h; active compounds read low; actives 4.7% (n = 360,000); in the data active means activity change below about -50%; inconclusive means mostly about -30% to -49%
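Secreted IL-1B measured by AlphaLISA bead assay after 16 h compound exposure of THP-1 cells; compounds (final up to 57.5 uM) added 1 h before LPS (250 ng/mL) and ATP (1.25 mM) stimulation; lower signal means less secretion.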
TDP1 cell CPT – DT40-hTDP1 cell growth loss with CPT; chicken DT40 Tdp1-/-;hTDP1 cells + 20 nM CPT, ATP luminescence, 48 h; actives 12% (n = 420,000); AID 686979; Potency, µM (highest dose often 46.2 µM), without a hit: at the highest dose activity change, negative = growth inhibition, usual class: inhibitors; further: potency means the concentration at half of the fitted maximal effect; nearly all actives have a fitted effect of over 55% in size
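Chicken DT40 Tdp1-/- cells complemented with human TDP1, 400 cells/well, exposed to compounds plus 20 nM camptothecin for at least 48 h at 37 C; viability read as ATP content by CellTiter-Glo luminescence.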
HT1080 IDH1KD tx – HT-1080 IDH1 knockdown cell toxicity (counter line). actives 2% (n = 360,000). Potency, µM (titrated, usually from 46.1 µM), for the others: at the top dose activity, negative = toxicity, most hits filed as cytotoxic. HT-1080 IDH1 knockdown viability, ATP luminescence, 48 h;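 further: potency means the concentration at half of the fitted maximal effect; 0% = DMSO wells and -100% = cell-free medium wells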
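Using the IDH1-knockdown HT-1080 line run in the same batch and compound series as the NT line, viability after 48 h at 37 °C was determined by CellTiter-Glo luminescence and expressed as % activity.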
DT40 TDP1 no CPT – qHTS for Inhibitors of human tyrosyl-DNA phosphodiesterase 1 (TDP1): qHTS in cells in absence of CPT | DT40 Tdp1-/- hTDP1 cells, no CPT, ATP luminescence, 48 h | actives 15% (n = 420,000) | Potency, µM (series often up to 46.2 µM), for the others: at the top dose activity change, negative = growth inhibition, most hits filed as inhibitors; further: potency means the concentration at half of the fitted maximal effect; nearly all actives have a fitted effect of over 55% in size
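Luminescent ATP content (CellTiter-Glo) served as the growth readout. Knockout chicken DT40 cells expressing human TDP1 were exposed to compounds without camptothecin for a minimum 48 hr at 37 °C.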
The depositor's hits bear a star; ? = inconclusive; · = no result shown; ! = not confirmed by another sample; [ ] = dose if it differs, or a comment. Compounds with a hit are over-represented: about 19% of the library has one in this group of screens. Unless noted, the call rests on the fitted dose curve; in most records, active means well fitted curve in the direction sought with a large enough effect; inconclusive means small, poorly fitted or top-dose-only effect, or another doubt; inactive means no such curve, though single readings can be large; an effect the other way counts as inactive or inconclusive. Unless noted, on the % scale 0 is the no-effect control and ±100 the full control effect.

SMILES	HT1080NT lethal	IL1B secr inh	TDP1 cell CPT	HT1080 IDH1KD tx	DT40 TDP1 no CPT
CCCn1c(=O)[nH]c(=O)c2c1nc(-c1ccc(C#N)cc1)n2CCOC	10%	2	6%	4%	-17%
COc1cccc(NC(=O)Nc2ccc3nsnc3c2)c1	3%	-56*	?	3%	?
Cc1cccc(OCCC(=O)Nc2ccc(N3CCOCC3)cc2N2CCOCC2)c1	15%	?	-26%	1%	?
COc1ccc(CCNC(=O)c2ccc(OC)c(OC)c2)cc1OC	18%	5	6%	21%	-12%
O=C1/C(=C/c2cccc(F)c2)Oc2cc(O)ccc21	-18%	-79*	?	-13%	?
O=S1(=O)C[C@@H](N2CCC(Cc3ccccc3)CC2)[C@H](COCc2ccccc2)N1	-5%	18	18µM*	0%	23µM*
Cc1cc(N2CCCCC2)nc(NCc2ccccc2)n1	-16%	-99*	10µM*	?	7.3µM*
CS(=O)(=O)c1[nH]nc(-c2cccc(Cl)c2)c1C#N	19%	·	0%	15%	-1%
COc1ccc(Cl)cc1NC(=S)N(CCN1CCOCC1)C1CCN(C(C)=O)CC1	15%	5	20%	0%	0%
O=C(CCc1ccccc1)Nc1ccc(F)c([N+](=O)[O-])c1	-16%	-94*	-9%	-1%	-23%
Cc1cc(Cl)ccc1OCC(=O)NNC(=O)c1cnccn1	?	2	10µM*	?	23µM*
Cc1cc(C)cc(NC(=O)c2cc(S(=O)(=O)N3CCCC3)ccc2F)c1	·	·	?	·	21µM*
O=c1[nH]cnc2c1ncn2[C@H]1CC[C@@H](CO)O1	30%	0	9.2µM*!	14%	12µM*!
COc1ccc(S(=O)(=O)CC(O)CN2CCCC2=O)cc1 (configuration not stated)	-3%	-11	2%	-5%	4%
O=C(C1CCC1)N1CCc2cc(S(=O)(=O)NCCN3CCN(c4ccccc4F)CC3)ccc21	-4%	-3	?	-21%	23µM*
COc1cccc(C(=O)/C=C/Nc2ccc(NC(C)=O)cc2)c1	-28%	-12	-4%	?	-27%
O=c1[nH]c2ccccc2nc1-c1nnnn1C1CCCC1	-1%	9	-12%	8%	-20%
CN(C)CCNC(=O)c1coc(=O)c(Br)c1	-2%	-10	2.3µM*	-4%	5.8µM*
CCN(CC)c1cc2c(cc1F)c(=O)c(S(=O)(=O)c1ccccc1)cn2Cc1ccccc1	·	·	15µM*	·	16µM*
O=[N+]([O-])c1cccnc1Oc1ccc(OCc2ccccc2)cc1	6%	?	3%	-5%	10%
Fc1cccc(F)c1/C=C/c1ccc2ccccc2n1	-23%	-7	?	-22%	?
OC(c1cccc(Cl)c1)c1nc(-c2cnc3ccccc3c2)cs1 (configuration not stated)	?	-6	26µM*	?	13µM*
COc1cc(NC(=O)C2CCCCC2)c(OC)cc1NC(=O)CN1CCCCC1	-11%	?	?	0%	16µM*
COc1ccc(-c2nnc(SCC(=O)Nc3ncc(C)s3)n2-c2ccccc2)cc1OC	?	8	21µM*	?	23µM*
COc1ccc(C(=O)N2CCC3(CCCN(c4ncccn4)C3)CC2)cc1	·	·	2%	·	?
SMILES	HT1080NT lethal	IL1B secr inh	TDP1 cell CPT	HT1080 IDH1KD tx	DT40 TDP1 no CPT
O=C(Cn1nnnc1-c1ccccc1F)Nc1ccc(F)c(F)c1	·	·	-27%	·	-21%
O=C(O)CC(NC(=O)C1c2ccccc2Oc2ccccc21)c1ccc(OC2CCCC2)cc1 (configuration not stated)	1%	-6	3%	-15%	5%
Cc1cc(C)n2c(Nc3ccccc3)c(-c3ccc(C)o3)nc2n1	5%	·	?	15%	?
COc1cc(C(=O)NC(=S)Nc2cccc3nc(C)ccc23)cc(OC)c1OC	?	15	4%	?	-8%
Nc1c(C(=O)Nc2cccc(Cl)c2)sc2nc3c(cc12)CN(Cc1ccccc1)CC3	·	·	7.3µM*	·	15µM*
Cc1ccc(C)c(NC(=O)CC2Sc3ccccc3NC2=O)c1 (configuration not stated)	0%	10	-23%	1%	-22%
COc1ccc(C2/C=C\CN(C(=O)c3ccc(C)cc3)[C@H](Cc3ccccc3)C(=O)N2Cc2ccc(F)cc2)cc1 (some centres not stated)	-7%	27	4.6µM*	-18%	5.8µM*
Oc1[nH]c2ccccc2c1N=Nc1nc2ccccc2s1	12%	35	?	0%	?
CCCOc1ccc(-c2nc(C#N)c(NCCCn3ccnc3)o2)cc1	?	?	?	?	18µM*
N#Cc1cc2c(nc1SCc1ccccc1)CCCCC2	6%	15	18µM*	6%	21µM*
O=c1c2ccccc2sn1-c1cc(S(=O)(=O)N2CCOCC2)ccc1N1CCCC1	?	-107*	5.8µM*	?	12µM*
CCOC(=O)N1CCN(C(=O)COc2cccc3c2CCN(Cc2cccc(C)c2)C3=O)CC1	1%	-23	23µM*	-17%	15µM*
C1CCc2c(nc3nnnn3c2N2CCOCC2)C1	10%	25	-5%	15%	-19%
Cn1ncc(Cl)c1C(=O)N1CCN(c2ncccn2)CC1	10%	24	0%	-2%	0%
CCCc1c(C(=O)N/N=C/c2sccc2C)nnn1-c1nonc1N	12%	6	8%	19%	10%
O=C(CCSc1ccccc1Cl)Nc1cccc([N+](=O)[O-])c1	-21%	-150*	-10%	?	?
O=C(N/N=C/c1ccsc1)c1cc(-c2ccncc2)nc2ccccc12	4.6µM*	4	3.7µM*	?	3.3µM*
O=S(=O)(c1ccc2c(c1)OCO2)N1CCN(c2nc(-c3cccs3)nc3ccccc23)CC1	10%	·	?	1%	?

Screening results as filed in PubChem.
